From the supplement of paper PMC8285479
Structures can show the parent of a compound that is named as a salt. ± gives the standard deviation of the averaged measurements. Over roughly 1,900 compounds, “normalised cell viability (NPI; 0 = phenylarsine oxide control, 1 = DMSO control)” has its median near 1; the lowest 2% begin near 0.039. For the sample, the lowest values were picked, then their nearest neighbours and some compounds at random.

Test system: NCI-H1944
Assay: normalised cell viability (NPI; 0 = phenylarsine oxide control, 1 = DMSO control) (fraction of DMSO control); NCI-H1944 is a non-small cell lung cancer line; higher = more viable cells (less compound toxicity)
Settings: 6 days
[1] = glucocorticoid arm: hydrocortisone 2.75 uM co-treatment, compound 1 µM
[2] = glucocorticoid arm: hydrocortisone 2.75 uM co-treatment, compound 5 µM
[3] = glucocorticoid arm: hydrocortisone 2.75 uM pre-treated 2 days and continued, compound 1 µM
[4] = glucocorticoid arm: hydrocortisone 2.75 uM pre-treated 2 days and continued, compound 5 µM
[5] = glucocorticoid arm: vehicle, compound 1 µM
[6] = glucocorticoid arm: vehicle, compound 5 µM
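Note: CTB read-out in 384-well plates, triplicate wells, NPI normalised per plate against 1 µM phenylarsine oxide (0) and 0.1% DMSO (1) controls.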

SMILES: Clc1ccc(C(c2ccc(Cl)cc2)[n+]2ccn(CC(OCc3ccc(Cl)cc3Cl)c3ccc(Cl)cc3Cl)c2)cc1 (configuration not stated) [Calmidazolium chloride]
- normalised cell viability [1]: 0.974 ± 0.035
- normalised cell viability [2]: 0.00138 ± 0.00076
- normalised cell viability [3]: 0.993 ± 0.012
- normalised cell viability [4]: -0.000224 ± 0.0015
- normalised cell viability [5]: 1.002 ± 0.0072
- normalised cell viability [6]: 0.00119 ± 0.00017

SMILES: CN(CC[C@@H](Oc1ccc(C(F)(F)F)cc1)c1ccccc1)CC(=O)[O-].[Li+]
- normalised cell viability [1]: 0.992 ± 0.0046
- normalised cell viability [2]: 0.989 ± 0.011
- normalised cell viability [3]: 0.99 ± 0.014
- normalised cell viability [4]: 0.998 ± 0.018
- normalised cell viability [5]: 0.979 ± 0.016
- normalised cell viability [6]: 0.9777 ± 0.0035

SMILES: NCCC[C@](N)(C(=O)O)C(F)F (racemic) [DL-alpha-Difluoromethylornithine hydrochloride]
- normalised cell viability [1]: 0.9853 ± 0.0063
- normalised cell viability [2]: 0.923 ± 0.021
- normalised cell viability [3]: 0.9873 ± 0.0064
- normalised cell viability [4]: 0.932 ± 0.011
- normalised cell viability [5]: 0.9863 ± 0.0055
- normalised cell viability [6]: 0.9817 ± 0.0032

SMILES: O=C(CCCN1C(=O)c2cccc3cccc(c23)C1=O)NO [Nullscript]
- normalised cell viability [1]: 0.981 ± 0.011
- normalised cell viability [2]: 0.961 ± 0.029
- normalised cell viability [3]: 1 ± 0.012
- normalised cell viability [4]: 0.987 ± 0.018
- normalised cell viability [5]: 1 ± 0.0082
- normalised cell viability [6]: 1.01 ± 0.014

SMILES: c1cc(CN2CCCNCCNCCCNCC2)ccc1CN1CCCNCCNCCCNCC1 [Plerixafor]
- normalised cell viability [1]: 1 ± 0.018
- normalised cell viability [2]: 1 ± 0.017
- normalised cell viability [3]: 1.01 ± 0.011
- normalised cell viability [4]: 0.996 ± 0.016
- normalised cell viability [5]: 1.006 ± 0.0063
- normalised cell viability [6]: 1.01 ± 0.013

SMILES: CNCc1ccc(-c2[nH]c3cc(F)cc4c3c2CCNC4=O)cc1
- normalised cell viability [1]: 0.982 ± 0.0036
- normalised cell viability [2]: 1 ± 0.071
- normalised cell viability [3]: 0.968 ± 0.0095
- normalised cell viability [4]: 1.01 ± 0.022
- normalised cell viability [5]: 0.989 ± 0.013
- normalised cell viability [6]: 0.948 ± 0.022

SMILES: CCCCc1nc2cc(/C=C/C(=O)NO)ccc2n1CCN(CC)CC [Pracinostat (SB939)]
- normalised cell viability [1]: 0.9753 ± 0.004
- normalised cell viability [2]: 0.00959 ± 0.0058
- normalised cell viability [3]: 1 ± 0.0095
- normalised cell viability [4]: 0.0658 ± 0.0071
- normalised cell viability [5]: 0.686 ± 0.077
- normalised cell viability [6]: 0.000852 ± 0.0004

SMILES: Nc1ncnc2c1c(-c1cccc(OCc3ccccc3)c1)cn2C1CC(CN2CCC2)C1 (configuration not stated)
- normalised cell viability [1]: 0.457 ± 0.025
- normalised cell viability [2]: 0.366 ± 0.021
- normalised cell viability [3]: 0.596 ± 0.0046
- normalised cell viability [4]: 0.436 ± 0.062
- normalised cell viability [5]: 0.939 ± 0.013
- normalised cell viability [6]: 0.776 ± 0.039

SMILES: O=C(NCCO)c1ccc2c(c1)nc(Nc1cccc(Cl)c1)c1ccncc12 [CK2 Inhibitor 2]
- normalised cell viability [1]: 1.02 ± 0.022
- normalised cell viability [2]: 0.854 ± 0.028
- normalised cell viability [3]: 1.03 ± 0.015
- normalised cell viability [4]: 1.07 ± 0.021
- normalised cell viability [5]: 1.001 ± 0.0081
- normalised cell viability [6]: 0.567 ± 0.033

SMILES: CC(=O)[C@]1(O)Cc2c(O)c3c(c(O)c2[C@@H](O[C@H]2C[C@H](N)[C@H](O)[C@H](C)O2)C1)C(=O)c1ccccc1C3=O [Idarubicin hydrochloride]
- normalised cell viability [1]: 0.00497 ± 0.00094
- normalised cell viability [2]: 0.0017 ± 0.0005
- normalised cell viability [3]: 0.00532 ± 0.0009
- normalised cell viability [4]: 0.024 ± 0.0063
- normalised cell viability [5]: 0.00471 ± 0.00071
- normalised cell viability [6]: 0.00231 ± 0.00037

SMILES: CCCCC(=O)OCC(=O)[C@]1(O)Cc2c(O)c3c(c(O)c2[C@@H](O[C@H]2C[C@H](NC(=O)C(F)(F)F)[C@H](O)[C@H](C)O2)C1)C(=O)c1c(OC)cccc1C3=O [Valrubicin]
- normalised cell viability [1]: 0.665 ± 0.04
- normalised cell viability [2]: 0.868 ± 0.016
- normalised cell viability [3]: 0.973 ± 0.016
- normalised cell viability [4]: 0.982 ± 0.017
- normalised cell viability [5]: 0.228 ± 0.017
- normalised cell viability [6]: 0.374 ± 0.0045

SMILES: CC(=O)[C@]1(O)Cc2c(O)c3c(c(O)c2[C@@H](O[C@H]2C[C@H](N)[C@H](O)[C@H](C)O2)C1)C(=O)c1ccccc1C3=O [Idarubicin hydrochloride; Idarubicin; 4-DMD HCl]
- normalised cell viability [1]: 0.0183 ± 0.0037
- normalised cell viability [2]: 1.06 ± 0.026
- normalised cell viability [3]: 0.0494 ± 0.0094
- normalised cell viability [4]: 1.033 ± 0.0058
- normalised cell viability [5]: 0.00163 ± 0.00068
- normalised cell viability [6]: 1.006 ± 0.0075

SMILES: COc1cccc2c1C(=O)c1c(O)c3c(c(O)c1C2=O)C[C@@](O)(C(=O)CO)C[C@@H]3O[C@H]1C[C@H](N)[C@H](O)[C@H](C)O1 [Doxorubicin hydrochloride; 4'-Epiadriamycin; Doxorubicin HCl]
- normalised cell viability [1]: 0.454 ± 0.36
- normalised cell viability [2]: 0.288 ± 0.3
- normalised cell viability [3]: 0.754 ± 0.26
- normalised cell viability [4]: 0.484 ± 0.48
- normalised cell viability [5]: 0.178 ± 0.17
- normalised cell viability [6]: 0.129 ± 0.14

SMILES: COc1cccc2c1C(=O)c1c(O)c3c(c(O)c1C2=O)C[C@@](O)(C(C)=O)C[C@@H]3O[C@H]1C[C@H](N)[C@H](O)[C@H](C)O1 [Daunorubicin hydrochloride; Daunorubicin HCl]
- normalised cell viability [1]: 0.0398 ± 0.0066
- normalised cell viability [2]: 1.05 ± 0.011
- normalised cell viability [3]: 0.587 ± 0.027
- normalised cell viability [4]: 1.013 ± 0.0058
- normalised cell viability [5]: 0.0031 ± 0.0017
- normalised cell viability [6]: 1.007 ± 0.0058

SMILES: NC(CCCP(=O)(O)O)C(=O)O (racemic) [(±)-2-Amino-5-phosphonopentanoic acid]
- normalised cell viability [1]: 0.987 ± 0.0072
- normalised cell viability [2]: 0.9967 ± 0.0031
- normalised cell viability [3]: 0.9907 ± 0.0083
- normalised cell viability [4]: 0.993 ± 0.0028
- normalised cell viability [5]: 0.98 ± 0.0056
- normalised cell viability [6]: 0.9857 ± 0.0098

SMILES: N[C@@H](CCC(=O)N[C@@H](CSN=O)C(=O)NCC(=O)O)C(=O)O [S-Nitrosoglutathione]
- normalised cell viability [1]: 1.003 ± 0.0058
- normalised cell viability [2]: 1.02 ± 0.025
- normalised cell viability [3]: 1.02
- normalised cell viability [4]: 1.04 ± 0.064
- normalised cell viability [5]: 0.9933 ± 0.0035
- normalised cell viability [6]: 1 ± 0.014

SMILES: c1ccc2c(c1)CC(N1CCN(c3cccc4c3OCCO4)CC1)C2
- normalised cell viability [1]: 0.988 ± 0.019
- normalised cell viability [2]: 0.9857 ± 0.0084
- normalised cell viability [3]: 0.995 ± 0.015
- normalised cell viability [4]: 1.03 ± 0.081
- normalised cell viability [5]: 1.003 ± 0.0058
- normalised cell viability [6]: 1.02 ± 0.011

SMILES: Nc1nccc2c1ncn2[C@@H]1O[C@H](CO)[C@@H](O)[C@H]1O [3-deazaadenosine]
- normalised cell viability [1]: 0.989 ± 0.0099
- normalised cell viability [2]: 0.973 ± 0.025
- normalised cell viability [3]: 0.996 ± 0.012
- normalised cell viability [4]: 0.981 ± 0.011
- normalised cell viability [5]: 0.9687 ± 0.0035
- normalised cell viability [6]: 0.968 ± 0.0062

SMILES: O=C(c1ccc(Nc2nccc(-c3cc4ccccc4s3)n2)cc1)N1CCC(N2CCCC2)CC1 [IKK-16 (IKK Inhibitor VII)]
- normalised cell viability [1]: 0.901 ± 0.0072
- normalised cell viability [2]: 0.626 ± 0.03
- normalised cell viability [3]: 0.913 ± 0.015
- normalised cell viability [4]: 0.837 ± 0.021
- normalised cell viability [5]: 0.9453 ± 0.0065
- normalised cell viability [6]: 0.0503 ± 0.008

SMILES: CNCC[C@H](Oc1cccc2ccccc12)c1cccs1 [Duloxetine HCl]
- normalised cell viability [1]: 0.9993 ± 0.0011
- normalised cell viability [2]: 0.9847 ± 0.0032
- normalised cell viability [3]: 1.01 ± 0.018
- normalised cell viability [4]: 0.98 ± 0.015
- normalised cell viability [5]: 0.999 ± 0.0095
- normalised cell viability [6]: 0.9923 ± 0.0083

SMILES: C[n+]1cc2c3c(ccc2c2ccc4cc5c(cc4c21)OCO5)OCO3 [Sanguinarine chloride]
- normalised cell viability [1]: 1.04 ± 0.011
- normalised cell viability [2]: -0.0014 ± 0.001
- normalised cell viability [3]: 0.903 ± 0.2
- normalised cell viability [4]: -0.00109 ± 0.00052
- normalised cell viability [5]: 0.983 ± 0.037
- normalised cell viability [6]: -0.000203 ± 0.00043

SMILES: Cc1ccccc1CNc1ncnc2c1ncn2[C@@H]1O[C@H](CO)[C@@H](O)[C@H]1O [Metrifudil]
- normalised cell viability [1]: 1.01 ± 0.011
- normalised cell viability [2]: 1.03 ± 0.017
- normalised cell viability [3]: 1.02
- normalised cell viability [4]: 1.04 ± 0.071
- normalised cell viability [5]: 0.996 ± 0.004
- normalised cell viability [6]: 1.001 ± 0.0085
